High-throughput results: PubChem BioAssay, several laboratories
This is a sample that favours compounds with a hit; in the whole collection about 3.5% have one here.
CHRM1 agonist: agonists of human M1 muscarinic receptor. 0.33% of 360,000 active. P11229. CHO-K1 hM1, Fluo-8 calcium fluorescence, agonist mode; 0% DMSO, 100% acetylcholine EC100. activation, % at 3 µM;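 active means activation above the run's mean compound activation plus 3 SD, cut at about 16% in these data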;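 further: peak over basal fluorescence ratio within a 140 s kinetic read after compound addition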
SKN-1 block: inhibitors of C. elegans SKN-1; AID 624304; inhibition, % at 21.8 µM; 0.49% of 360,000 active; C. elegans VP596 Pgst-4::GFP/RFP ratio, acrylamide-induced, 24 h;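 active means interference check ratio from 0.5 to 1.5 plus GFP to RFP signal ratio inhibition reaching or exceeding a fixed threshold, cut at about 30% in these data, passing the limit was not always enough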
ATG4B inh: inhibitors of human ATG4B cysteine protease; ATG4B cleavage of LC3-PLA2, NBD-HPC fluorescence, 1 h; Q9Y4P1; 0.51% of 340,000 active; AID 504462; inhibition, % at 8.33 µM; in the data active means inhibition above about 40%
Target sequence (Q9Y4P1 whole entry, looked up): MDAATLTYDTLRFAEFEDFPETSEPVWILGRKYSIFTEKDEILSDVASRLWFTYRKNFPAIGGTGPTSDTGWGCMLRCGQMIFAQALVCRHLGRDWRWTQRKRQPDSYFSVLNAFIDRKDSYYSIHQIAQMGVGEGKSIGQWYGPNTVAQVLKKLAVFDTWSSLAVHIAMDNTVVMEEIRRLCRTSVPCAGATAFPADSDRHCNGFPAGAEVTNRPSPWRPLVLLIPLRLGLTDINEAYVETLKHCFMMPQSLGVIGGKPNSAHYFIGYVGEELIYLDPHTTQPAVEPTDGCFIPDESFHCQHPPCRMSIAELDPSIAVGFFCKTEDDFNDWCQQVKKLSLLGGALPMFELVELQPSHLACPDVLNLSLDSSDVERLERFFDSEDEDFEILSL
CHRM1 antagonist: blocks human M1 muscarinic receptor. 1.3% of 360,000 active. AID 588852. inhibition, % at 3 µM. CHO-K1 hM1, Fluo-8 calcium fluorescence, ACh EC80 antagonist;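 active means percent inhibition above its own plate's cutoff, namely the mean of that plate's compound wells plus 3 SD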;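 further: peak over basal fluorescence ratio during 140 s after agonist addition; 0% = ACh EC80 plus DMSO and 100% = DMSO alone without agonist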
Myeloid diff MLP: myeloid differentiation induction; AID 624256; calls only at 10 µM; 1% of 360,000 active; ER-HoxA9 myeloid progenitors, lysozyme-GFP differentiation, flow cytometry;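 active means normalized GFP-positive differentiation at or above the plate's own cutoff, the solvent-only control mean plus 3 SD; inconclusive means no clear call, values can overlap the other calls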;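 further: cells exposed to compound for four days before flow analysis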
CHRM1 PAM: potentiates human M1 receptor response to acetylcholine. P11229. CHO-K1 hM1, Fluo-8 calcium fluorescence, ACh EC20; 0% = ACh EC20, 100% = maximal ACh. activation, % at 3 µM. 0.088% of 360,000 active. AID 588819; in the data active means activation above about 19%, passing the limit was not always enough
The depositor's hits bear a star; i = inactive; ? = inconclusive; / = not tested or not shown; + = active, no number.

SMILES	CHRM1 agonist	SKN-1 block	ATG4B inh	CHRM1 antagonist	Myeloid diff MLP	CHRM1 PAM
Cc1cccn2c(=O)c(C(=O)NCCCN3CC(C)CC(C)C3)c(O)nc12 (stereo not drawn)	-7.0	16.7	3.9	-9.6	i	7.3
CCC(=O)Nc1cccc(NC(=S)NC(=O)c2ccccc2)c1	-4.5	-4.7	-1.9	-3.2	i	2.5
CCC1CCCCN1C(=O)CCNC(=O)Cn1cnc2ccccc2c1=O (stereo not drawn)	-4.6	-7.1	-7.8	-9.8	i	8.0
Cc1occc1-c1nnc(SCC(=O)Nc2nc(C(C)(C)C)cs2)o1	-0.6	3.9	-8.6	50.8*	i	-24.0
COc1ccc(-n2nc3c(c2NC(=O)COc2cccc(OC)c2)CS(=O)(=O)C3)cc1	-2.0	-13.1	-9.2	4.9	i	1.6
CC(=O)c1cc(C(=O)N2CCc3c([nH]c4ccccc34)C2C2CCCCC2)[nH]n1 (stereo not drawn)	-4.1	-8.1	1.1	-1.9	+	0.6
Fc1ccc(-c2nnc(-c3ccc(F)cc3)o2)cc1	-2.4	38.7*	1.2	-11.8	i	13.5
COc1cc(C)c(C(=O)CC(=O)c2c(C)cc(OC)cc2C)c(C)c1	-6.0	8.1	3.8	10.0	+	-2.6
COC(=O)c1ccc2c(c1)C(C)(C)C(/C=C/c1ccc(OC)c(OC)c1OC)=[N+]2C	-3.1	45.9*	0.3	8.2	?	-4.1
COc1ccc(CNc2cc(C)nc3ncnn23)c(OC)c1	1.6	-0.4	20.2	4.0	+	-2.7
O=C(CCS(=O)(=O)c1cc2c(cc1Cl)NC(=O)CO2)NCCc1ccccc1	-2.6	-12.0	0.1	-2.7	i	2.0
COc1ccc(CC(=O)NC(=S)Nc2ccc(S(N)(=O)=O)cc2)cc1	29.8*	0.9	-10.2	0.3	i	-0.6
CCN1/C(=C(\O)c2ccccc2)C(=O)c2ccccc2S1(=O)=O	-1.5	44.1*	-4.3	-24.1	i	0.0
Cc1ccc(S(=O)(=O)c2nc(S(C)(=O)=O)sc2N2CCCCC2C)cc1 (stereo not drawn)	-10.0	-16.1	-6.3	-1.6	+	-0.8
COc1ccc(/C=C2\SC(=S)N(CCCC(=O)N3CCCCC3CCO)C2=O)cc1 (stereo not drawn)	1.2	17.4	-4.3	-8.1	+	10.0
COc1ccc(C(=O)Nc2cccc(C)n2)cc1S(=O)(=O)N1CCCc2ccccc21	-2.8	7.1	-17.3	14.7	i	-10.2
Cc1nn(C)c(C(=O)N/N=C/c2ccccc2)c1[N+](=O)[O-]	-6.2	-6.1	-15.4	21.3*	i	-23.2
CC(=O)Nc1sc(/C(C#N)=C\c2cccc(Cl)c2)nc1-c1ccc(C)cc1	0.2	35.4*	-8.2	13.4	+	-7.0
CCCOc1ccc(/C=N/NC(=O)c2ccc3c(c2)OCO3)c(OCCC)c1	3.7	15.0	0.3	-27.7	i	32.5*
Nc1ccc2c(Cl)cc(Cl)cc2c1	-5.9	63.0*	/	-6.2	i	-0.2
CC(=O)N1CCN(C(=O)/C(C#N)=C/c2ccc3c(c2)OCO3)CC1	3.7	-5.2	3.0	-29.0	i	33.7*
COC(=O)c1cc(NC(=O)CC2SC(=Nc3ccccc3)N(CCc3c[nH]c4ccccc34)C2=O)cc(C(=O)OC)c1 (stereo not drawn)	-2.0	35.6*	-15.4	10.8	i	-0.7
CC1=C(C#N)c2nc(N)c(C#N)c(C)c2/C1=C\c1ccc(-c2ccccc2C(=O)O)o1	-8.2	43.4*	13.8	0.6	i	3.5
O=c1oc2ccc(Br)cc2cc1-c1nc2ccccc2o1	-2.0	4.4	-2.2	-9.7	i	4.3
COc1cc(F)ccc1-c1csc(C(C)(NC(C)=O)c2ccccc2)n1 (stereo not drawn)	-6.8	-1.8	/	-4.1	i	1.1
SMILES	CHRM1 agonist	SKN-1 block	ATG4B inh	CHRM1 antagonist	Myeloid diff MLP	CHRM1 PAM
CN(c1ccc(C(=O)NCc2ccc3c(c2)OCO3)cc1)S(C)(=O)=O	-2.1	3.4	-0.6	-4.1	i	3.2
O=C(NC1CCSc2ccccc21)c1ccc(F)cc1 (stereo not drawn)	-5.7	-10.3	8.6	-5.3	i	2.3
CCOC(=O)c1ccc2c(c1)[n+](CC)c(C)n2-c1ccccc1	-12.5	-3.3	-7.4	-3.7	i	10.7
Cc1cnc(C(=O)N2CCc3c([nH]c4ccccc34)C2c2ccc(F)cc2)cn1 (stereo not drawn)	-7.3	-3.0	-7.7	-11.3	i	4.7
O=C(Nc1ccc(Cl)cn1)c1ccccc1F	-2.9	59.0*	1.3	-7.3	i	6.6
O=C(Nc1nc2c(s1)CCc1ccccc1-2)c1ccco1	-4.0	41.4*	7.6	0.4	i	6.0
CCN(CC)c1ccc2cc(C(N)=O)c(=O)oc2c1	-3.2	15.3	5.2	-43.0	i	17.5
COc1ccccc1N(C)S(=O)(=O)c1ccc(C(=O)N(C)Cc2ccc(OC(F)F)cc2)cc1	0.5	11.1	-8.1	26.7*	i	-14.4
S=C(NCCN(C1CCCCC1)C1CCCC1)Nc1cccc(Cl)c1	-6.3	-12.3	15.6	20.8	+	-12.4
O=C1c2ccccc2NC(c2ccco2)N1/N=C/c1ccco1 (stereo not drawn)	-6.3	13.7	-6.0	-9.7	i	8.7
CC1=C(C(=O)N2CCCCCC2)CC(CC(=O)NCCN2CCOCC2)C(=O)N1CCCN1CCCC1=O (stereo not drawn)	/	4.5	/	/	i	/
CCn1c(=O)c(C(=O)NNC(=O)c2cccc(Cl)c2)c(O)c2ccccc21	21.3*	6.4	-3.7	22.6	i	-12.9
COc1ccnc(CSC(N)=Nc2cccc(C(F)(F)F)c2)c1	-2.8	4.3	-7.7	-3.0	i	3.2
CC(C)n1c(SCC(=O)N2c3ccccc3Sc3ccccc32)nc2c1c(=O)n(C)c(=O)n2C	-1.7	6.5	5.2	-9.3	+	4.4
C=C(C)COc1ccc(-c2ncnc(C(F)(F)F)c2-c2ccccc2)c(O)c1	-11.3	8.4	16.3	36.6*	i	-26.0
CCOC(CCn1c(SCc2ccc([N+](=O)[O-])cc2)nc2ccccc2c1=O)OCC	-6.0	6.8	16.1	-8.3	i	-0.8
O=C(CN1CCOCC1)N1c2ccccc2Sc2ccc(Cl)cc21	-8.3	7.5	/	19.8	i	-17.4
CCN(CC)c1ccc2cc(C=O)c(=O)oc2c1	52.9*	-4.2	-11.7	19.0	i	-17.5
O=C(Nc1cccc2c1CCCC2)c1cc(C2CCCCN2S(=O)(=O)c2cccs2)on1 (stereo not drawn)	-5.9	31.9	/	-7.0	i	-1.2
CC(=O)OCC(=O)[C@@]1(O)CC[C@H]2[C@@H]3CCC4=CC(=O)C=C[C@]4(C)[C@@]3(Cl)[C@@H](Cl)C[C@@]21C	37.3*	6.7	-9.3	-21.1	i	-14.5
Clc1ccc(-c2nnc(-c3cccnc3)o2)cc1	-3.0	40.5*	-4.4	-10.3	i	4.0
Cc1cccc(-n2ccnc2SCC(=O)Nc2nnc(C)s2)c1	3.7	-2.4	-5.2	-4.6	i	15.6
CNC(=O)c1c2c(nc3ccc(Br)cc13)CCCC2	-8.2	9.2	-3.5	-2.0	i	8.8
